Screening data: PubChem, several laboratories
14-3-3 Bad PPI – disrupts binding of bovine 14-3-3 zeta to phospho-Bad peptide; P63103; inhibition, % at 21.7 µM; 220,000 tested, 0.71% active; TR-FRET 14-3-3zeta/Dy647-pBad peptide displacement, 1 h;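 active = inhibition above about 70%, limit read from the data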;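 also: 0% = full 14-3-3 plus peptide FRET controls and 100% = background without 14-3-3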
Target sequence (P63103 whole entry, looked up): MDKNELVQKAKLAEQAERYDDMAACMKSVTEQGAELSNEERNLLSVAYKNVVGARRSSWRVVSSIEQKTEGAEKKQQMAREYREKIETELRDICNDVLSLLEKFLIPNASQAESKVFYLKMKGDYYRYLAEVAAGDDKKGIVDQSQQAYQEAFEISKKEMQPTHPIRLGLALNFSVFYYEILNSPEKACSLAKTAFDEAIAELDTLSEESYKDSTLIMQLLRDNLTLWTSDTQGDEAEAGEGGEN
eIF4E-4G inh – blocks eIF4E binding to eIF4G; P63073+Q04637; 220,000 tested, 0.37% active; inhibition, % at 21.7 µM; TR-FRET eIF4E-eIF4GI(517-606) binding, 2 h;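 active = inhibition above about 30%, limit read from the data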;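 also: 0% = full FRET control wells and 100% = background wells lacking eIF4GI fragment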
Mcl1-Bid inh – disrupts binding of human Mcl-1 to Bid peptide | Q07820 | TR-FRET Mcl-1/Bid-Dy647 peptide binding, 1536-well | inhibition, % at 21.7 µM | 220,000 tested, 0.97% active;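 active = compounds that cut the binding signal by more than half at the single screening dose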;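 also: His-tagged Mcl-1 with europium anti-His antibody binding Bid BH3 peptide; 0% = Mcl-1 plus peptide wells and 100% = peptide-only wells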
Target sequence (Q07820 whole entry, looked up): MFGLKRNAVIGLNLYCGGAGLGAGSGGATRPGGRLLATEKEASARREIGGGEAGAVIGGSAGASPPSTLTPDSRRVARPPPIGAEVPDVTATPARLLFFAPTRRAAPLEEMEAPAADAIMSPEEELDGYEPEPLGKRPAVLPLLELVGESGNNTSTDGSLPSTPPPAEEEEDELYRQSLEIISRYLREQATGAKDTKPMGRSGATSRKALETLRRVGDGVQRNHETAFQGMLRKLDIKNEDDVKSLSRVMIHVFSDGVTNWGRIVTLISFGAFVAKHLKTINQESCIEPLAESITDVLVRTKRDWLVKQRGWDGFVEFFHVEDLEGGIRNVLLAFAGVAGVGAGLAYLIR
Mcl1 Noxa PPI – disrupts binding of human Mcl-1 to Noxa peptide; Q07820; TR-FRET Mcl-1/Noxa peptide binding, 2 h; inhibition, % at 21.7 µM; 220,000 tested, 1.5% active; AID 1022;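 active = compounds that cut the protein-peptide binding signal by more than 50% relative to plate controls in a single-dose test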;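 also: His-tagged Mcl-1 with rhodamine Noxa BH3 peptide and terbium anti-His antibody; 0% = Mcl-1 plus Noxa peptide wells and 100% = peptide-only wells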
Bim-Mcl-1 – human Bim-Mcl-1 interaction inhibition. 190,000 tested, 0.1% active. Bead-based flow cytometry, Bim peptide-Mcl-1 binding. inhibition, % at 10 µM; in the data active = inhibition above about 40%;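 also: 0% = no compound tracer wells and 100% = peptide blocker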
MCL1 BIM primary – disrupts human MCL1 binding to BIM-BH3 peptide; Q07820; GST-MCL1 / FITC-Bim-BH3 fluorescence polarization; inhibition, % at 10.9 µM; 320,000 tested, 0.68% active;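 active = inhibition above the mean inhibition of all tested compounds plus 3 SD, set per campaign, cut at about 40% in these data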;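 also: 0% = DMSO wells and 100% = unlabeled Bim-BH3 peptide control; higher means more loss of mP so more displacement of Bim peptide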
An asterisk follows results filed as active; / = no result shown; [ ] = dose if it differs, or a comment. Sampled rows, rich in hits. Any-hit rate of the full collection: about 2.6%.

SMILES | 14-3-3 Bad PPI | eIF4E-4G inh | Mcl1-Bid inh | Mcl1 Noxa PPI | Bim-Mcl-1 | MCL1 BIM primary
CCN1C(=O)[C@H]2[C@@H](c3ccc(OC)cc3)N3C(=O)CN(CCOC)C(=O)[C@@]3(Cc3ccccc3)[C@H]2C1=O | / | / | / | / | / | 6
CO[C@@]1(NC(=O)Cc2cccs2)C(=O)N2C(C(=O)O)=C(COC(N)=O)CS[C@@H]21 | 73* | 6 | -87 | 38 | -1 | 16
CCN(C(=O)COC(=O)c1cccnc1SC)c1c(N)n(Cc2ccccc2)c(=O)[nH]c1=O | / | / | / | / | / | 7
COc1ccc(C(=O)c2sc3nc(-c4ccc(OC)cc4)ccc3c2N)cc1 | 15 | 9 | 23 | 77* | 0 | -21
CN(C)Cc1c(-c2ccc(Cl)cc2)nc2ccc(Cl)cn12 | -5 | -1 | -17 | 7 | 0 | 3
O=C(CSc1ccccc1)Nc1ccccc1C(=O)O | 31 | 0 | 56* | 39 | 2 | 0
COc1ccc(CNC(=O)COC(=O)c2cc(-c3ccco3)nc3ccccc23)cc1 | 0 | 1 | 9 | 89* | -1 | /
COc1cccc(C(=O)NNC(=O)Cc2ccc([N+](=O)[O-])cc2)c1 | -9 | 0 | -23 | 3 | -6 | -5
COc1ccc(C(=O)OCC[N+]2(C)CCOCC2)cc1 | 41 | 31* | 16 | 32 | -3 | -22
COCCN1C=C2C(=O)C(C)(OC(=O)CCC(=O)OC)C(=O)C=C2C=C1C1CC1 (configuration not stated) | -5 | -4 | -117 | 6 | / | 30
Cc1ccc(-c2nnc3n2CCCCC3)cc1 | 2 | -9 | -1 | -6 | -3 | 2
O=C(CN1CCCc2ccccc21)NC(=O)NCc1ccccc1 | -6 | -7 | -50 | -10 | / | 4
COc1ccc(-c2nn(C)c(=O)c3ccccc23)cc1CNC(=O)NC1CCCCC1 | 50 | 21 | 62* | -19 | 1 | -15
CCN(CC)Cc1cc(O)c(CN(CC)CC)cc1O | 17 | 23 | -100 | 98* | 0 | /
COc1ccc(CCNc2nc(=S)[nH]c3cc(OC)c(OC)cc23)cc1OC | -14 | -6 | -23 | 80* | 27 | 10
CCCC(=O)Nc1nc(-c2ccc(Cl)s2)cs1 | -20 | -2 | -16 | 11 | 0 | -1
CC1CCCCN1S(=O)(=O)c1ccc(S(=O)(=O)N2CCN(C)CC2)cc1 (configuration not stated) | / | / | / | / | / | 0
CC(NC(=O)C1CCN(C(=O)c2ccc(F)cc2)CC1)c1ccc(-n2ccnc2)cc1 (configuration not stated) | / | / | / | / | / | -3
Cc1ccc(NC(=O)CN2C(=O)S/C(=C/c3ccc(-c4cccc(C(=O)O)c4)o3)C2=O)cc1 | 88* | 43* | -31 | 83* | 2 | /
CC1(C)CC(=O)C(C=Nc2cccc(/N=C/C3=C(O)CC(C)(C)CC3=O)n2)=C(O)C1 | -17 | 0 | -19 | 85* | -2 | /
CC1CC(OC(=O)CN2CCCCC2)CC(C)(C)C1 (configuration not stated) | 4 | 5 | 3 | 1 | / | -12
CSCCC(NC(=O)c1ccco1)C(=O)N1CCN(c2ccccc2O)CC1 (configuration not stated) | / | / | / | / | / | 7
COc1cccc(-c2csc(N3CCN(C(=S)Nc4cccc(Cl)c4)CC3)n2)c1 | -31 | -7 | 89* | -5 | 0 | 12
Cc1ccc(C)c(OCCC(=O)Nc2cccc(S(=O)(=O)N3CCCCC3)c2)c1 | / | / | / | / | / | 0
Nc1nnc(SCc2ccccc2Cl)s1 | -7 | 77* | -27 | -5 | 0 | -6
SMILES | 14-3-3 Bad PPI | eIF4E-4G inh | Mcl1-Bid inh | Mcl1 Noxa PPI | Bim-Mcl-1 | MCL1 BIM primary
CCOc1cc(/C=N\Nc2nc(-c3ccc(C)cc3)c(NC(C)=O)s2)ccc1O | -9 | -5 | -6 | 67* | / | 9
O=C(/C=C/c1ccc(Cl)cc1)NC(=S)Nc1ccc(NC(=O)c2ccco2)cc1 | 25 | 0 | 56* | 46 | -5 | 10
CCCC(=O)NCCCCNC(=O)CCC | -1 | 4 | -28 | -1 | 6 | 1
CCn1cc(S(=O)(=O)Nc2cc(F)ccc2C)cn1 | 92* | 1 | -4 | 2 | 0 | -3
O=C(NCCc1ccccc1)C1CCN(S(=O)(=O)c2ccc(-c3nn[nH]n3)cc2)CC1 | 42 | 1 | 88* | 9 | -3 | -6
CCOC(=O)Cc1nnc(NC(=O)CCc2ccccc2)s1 | / | / | / | / | / | -1
O=C(CN1C(=O)CSCC1=O)Nc1ccc2c(c1)OCO2 | 5 | 6 | -24 | 53* | -5 | 10
COc1ccc(Nc2nc(N3CCCC3)c3ccccc3n2)cc1 | 43 | -11 | -33 | 50 | 1 | 2
C/C=C/C(=O)Nc1cccc(C2=NOC3(C2)C[C@@H](C(N)=O)N(C(=O)c2cc([N+](=O)[O-])cc([N+](=O)[O-])c2C)C3)c1 (some centres not stated) | -2 | -4 | -2 | 15 | / | 1
Cc1cc2oc(C(=O)Nc3ccc(S(=O)(=O)Nc4nccs4)cc3)cc(=O)c2cc1Cl | 34 | 2 | 26 | 62* | 7 | 8
COc1cc(OC)cc(-c2nn[nH]n2)c1 | 2 | -2 | 17 | 25 | -5 | 2
O=C(Nc1ncccn1)c1ccc(Cl)c([N+](=O)[O-])c1 | / | / | / | / | / | 1
Cc1cc(C(=O)O)ccc1-c1ccc(CO)o1 | 2 | 3 | -13 | 22 | -3 | -10
C=CCn1c(SCC(=O)NCC2CCCO2)nc2scc(-c3ccco3)c2c1=O (configuration not stated) | -14 | 8 | -25 | 18 | 1 | -2
Cc1oc2cc3oc(=O)c(CCC(=O)N4C[C@H]5C[C@@H](C4)c4cccc(=O)n4C5)c(C)c3cc2c1C | / | / | / | / | / | -1
CC(C)(C)NC(=O)NC(=O)COC(=O)c1cccc(S(=O)(=O)N2CCCCC2)c1 | -1 | -1 | 0 | 0 | -3 | 5
CC1CN(C(=O)N2c3ccccc3Sc3ccccc32)C(C)CC1=O (configuration not stated) | -1 | 1 | -18 | 70* | -2 | 4
O=C(CN1C(=O)/C(=C2\SC(=S)N(C3CCS(=O)(=O)C3)C2=O)c2ccccc21)Nc1ccccc1 (configuration not stated) | 81*[fluorescence artefact?] | 11 | 99* | 121* | -3 | 11
COc1ccc(NC(=O)C/C(C)=N/NC(=O)c2ccccn2)c(OC)c1 | / | / | / | / | / | 7
NS(=O)(=O)c1ccc(NC(=S)NC(=O)c2cccs2)cc1 | -19 | -2 | -42 | 1 | / | 15
O=C(NC(Cc1ccccc1)C(=O)O)OCc1ccccc1 (configuration not stated) | -2 | -5 | -25 | 10 | -1 | -2
COc1ccc(OC)c(S(=O)(=O)NCc2ccccc2)c1 | -9 | 0 | -2 | 2 | -1 | -2
O=[N+]([O-])c1ccccc1CN1CCN(Cc2ccccn2)CC1 | 53 | 4 | 59* | 34 | 0 | 4
COc1cc(CNc2ccc(N3CCCC3)cc2)ccc1OCc1ccccc1F | 2 | 32*[fluorescence artefact?] | -106 | 57* | 1 | 8
